According to PubChem BioAssay AID651607 (The Scripps Research Institute Molecular Screening Center, 2012):
The whole screen tested about 1,400 compounds, of which about 600 (43%) were called active. No stated cut-off is given here; in the data, active means inhibition above about 17%; inactive means the rest. So high a share suggests a set chosen from earlier hits. These entries were drawn from the full list.

system: methionyl-tRNA synthetase (Trypanosoma brucei brucei); experiment: inhibition of trypanosome methionyl-tRNA synthetase – biochemical, fluorescence polarization, orthogonal assay for T. brucei MetRS inhibitor project (AID 651607);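 further: 0% = vehicle wells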; settings: purified T. brucei MetRS, at 11.9 µM, hits give high values

| SMILES | inhibition |
| --- | --- |
| Oc1[nH]c2ccc(Br)cc2c1N=Nc1nn[nH]n1 | 13.7% (inactive) |
| O=C(NCCN1CCOCC1)c1ccccc1N1C(=O)[C@@H]2Cc3c([nH]c4ccccc34)C(c3cccc(Cl)c3)N2C1=O (stereo partly drawn) | 13.3% (inactive) |
| O=C(Nc1ccccc1)Nc1nnc(COc2ccccc2F)s1 | 23.8% (active) |
| O=C(O)c1ccc(NS(=O)(=O)c2ccc3c(c2)C(=O)c2cc(S(=O)(=O)Nc4ccc(C(=O)O)cc4)ccc2-3)cc1 | 1% (inactive) |
| Cc1ccc(N2C(=O)CC(NCc3ccc4c(c3)OCO4)C2=O)cc1Cl (stereo not drawn) | 55.8% (active) |
| COc1ccc(CCn2ccc(O)c(Cc3ccc(Cl)cc3Cl)c2=O)cc1OC | 2.44% (inactive) |
| COc1ccc(-c2[nH]ncc2/C=N/NC(=O)c2cc(Br)ccc2O)c(OC)c1 | 15.2% (inactive) |
| CCN1CCCC1CNc1ncnc2c1[nH]c1ccc(F)cc12 (stereo not drawn) | 31.6% (active) |
| NS(=O)(=O)c1ccc(CCNC(=O)Nc2ccc(Cl)cc2)cc1 | 21.5% (active) |
| O=C(NNc1cc(Cl)cc(Cl)c1)c1c(F)cccc1Cl | 37.3% (active) |
| Cc1ccc(-c2cnc(C(O)c3cc(Cl)cc(Cl)c3)[nH]2)cc1 (stereo not drawn) | 43.7% (active) |
| O=C(Nc1ccc(S(=O)(=O)Nc2ncccn2)cc1)c1cncc(Br)c1 | -0.88% (inactive) |
| CN(C(=O)CSc1nnc(Nc2ccccc2)s1)C1CCS(=O)(=O)C1 (stereo not drawn) | -4.02% (inactive) |
| O=C(NNC(=O)c1ccc(-n2cncn2)c([N+](=O)[O-])c1)c1ccccc1 | 32% (active) |
| Cn1c(CCCOc2ccc(Cl)cc2Cl)n[nH]c1=S | 11.9% (inactive) |
| CCO[C@@H]1OC(C(=O)NCc2nc3ccccc3[nH]2)=C[C@H](C2CCCCC2)[C@H]1CCCO | 17.2% (active) |
| Cc1ccc(O)c(CNc2nc3ccccc3[nH]2)c1 | 77.9% (active) |
| O=C(Nc1ccc(Cl)cc1)N1CCc2[nH]c3ccccc3c2C1 | 8.86% (inactive) |
| O=C(O)CCn1c(O)c(C=C2N=c3ccccc3=N2)sc1=S | 17.1% (active) |
| Cc1ccc(S(=O)(=O)N(C)C)cc1NC(=O)c1ccc(-n2cncn2)c([N+](=O)[O-])c1 | 34.4% (active) |
| O=C(Cc1ccc(S(=O)(=O)N2CCOCC2)s1)Nc1ccc(Br)c(C(F)(F)F)c1 | 27.2% (active) |
| O=C(NCc1cccc(CNC(=O)Nc2cccc(O)c2)c1)Nc1cccc(O)c1 | 8.48% (inactive) |
| O=C(Cn1c2[n+](c3ccc(C(F)(F)F)cc31)CCCCC2)Nc1c(F)cccc1F | 9.23% (inactive) |

| SMILES | inhibition |
| --- | --- |
| O=C(CSc1nc2ccccc2[nH]1)N/N=C/C=C\c1ccccc1[N+](=O)[O-] | 12.7% (inactive) |
| O=C1CCCN1CCCNc1ncnc2c1[nH]c1ccccc12 | 28.8% (active) |
| S=c1[nH]nc(CSCc2ccc(Cl)cc2Cl)n1-c1ccccc1 | 2.4% (inactive) |
| CC(=O)c1ccc(NC(=O)c2ccc(-n3cncn3)c([N+](=O)[O-])c2)cc1 | 50.4% (active) |
| CCCCCCCC[n+]1cccc(C(=O)N2c3c(nc(N)[nH]c3=O)NC(C)C2C)c1 (stereo not drawn) | 13.1% (inactive) |
| O=[N+]([O-])c1ccc(N2CCN(c3ccc(O)cc3)CC2)c(Cl)c1 | 8.79% (inactive) |
| COc1ccc(OCC(O)CNC(=O)Nc2ccc(Cl)cc2)cc1 (stereo not drawn) | 51% (active) |
| OC(c1cc(Cl)cc(Cl)c1)c1ncc(-c2ccccc2C(F)(F)F)[nH]1 (stereo not drawn) | 58.3% (active) |
| CCCCN(C)Cc1c(C)[nH]c2ccc(Cl)cc2c1=O | 39.9% (active) |
| Cc1ccc(S(=O)(=O)c2c[nH]c3ccc(C)cc3c2=O)cc1 | 20.1% (active) |
| CC(=N\NC(=O)c1cc(Br)ccc1O)/C(=N/O)C(=O)Nc1ccccc1 | 4.72% (inactive) |
| COC(=O)CN1C(=S)N(c2ccccc2)C(=O)C1CC(=O)Nc1ccc(Cl)cc1 (stereo not drawn) | 15% (inactive) |
| O=S(=O)(NCc1ccc(Cl)cc1Cl)c1cccs1 | 13.7% (inactive) |
| Cc1ccc(CNC(=O)CSc2nnc3c(n2)[nH]c2ccc(F)cc23)cc1 | 51.8% (active) |
| O=C(/C(=N\O)n1cncn1)c1ccc(Br)cc1Br | 4.41% (inactive) |
| c1ccc(CN=C2Nc3ccccc3CS2)nc1 | 5.74% (inactive) |
| Cc1ccc(S(=O)(=O)c2c[nH]c3ccc(Cl)cc3c2=O)cc1 | 60.6% (active) |
| Clc1ccccc1SCc1nc2ccccc2[nH]1 | -1.51% (inactive) |
| CC(C)OCCCNc1ncnc2c1[nH]c1ccc(F)cc12 | 80.6% (active) |
| COc1ccc(NC(=O)C(NC(C)=O)C(=O)NCc2ccccc2Cl)cc1 (stereo not drawn) | 1.33% (inactive) |
| COc1ccccc1-n1c(SCC(=O)Nc2ccc(Cl)cc2)nc(O)c(Cc2ccccc2)c1=O | 57.9% (active) |
| O=C(Cn1c(NCCO)nc2ccccc21)c1ccc(Cl)cc1Cl | -2.79% (inactive) |
| O=C(Nc1cccc([N+](=O)[O-])c1)N1CCc2ccccc2C1 | 11.1% (inactive) |

| SMILES | inhibition |
| --- | --- |
| Fc1ccc(NC(=S)N2CCc3[nH]c4ccccc4c3C2)cc1 | 18.4% (active) |
| NC1=NC(=O)S/C1=C\c1ccc(O)cc1 | 16% (inactive) |
| CCCCN1C[C@H](c2ccc(Br)cc2)[C@@H](CC(=O)Nc2ccc(Br)cc2)C1=O | 33.1% (active) |
| O=C(OCc1nc2ccccc2[nH]1)C1CCCCC1 | 9.3% (inactive) |
| c1ccc2cc3c(NCCN4CCOCC4)ccnc3cc2c1 | 25.4% (active) |
| O=S(=O)(c1ccc(Br)cc1)N1CCC(c2nc3ccccc3[nH]2)CC1 | 4.17% (inactive) |
| Cc1ccccc1OCC(=O)NNC(=O)c1ccc(-n2cncn2)c([N+](=O)[O-])c1 | 11.1% (inactive) |
| c1ccc2cc3[nH]c(CN4CCCCC4)nc3cc2c1 | 3.4% (inactive) |
| COC(=O)/C(=C\Nc1ccccc1)NC(=O)c1ccc(Cl)cc1Cl | 59.6% (active) |
| CCN(CC)C(=O)C(=O)c1cn(CC(=O)NCc2ccc3c(c2)OCO3)c2ccccc12 | 50.9% (active) |
| Clc1ccc(-c2cc(C3CCNCC3)[nH]n2)c(Cl)c1 | 21.7% (active) |
| Cc1ccc(NC(=O)C(C)c2cccc(C(=O)c3ccccc3)c2)cc1 (stereo not drawn) | 65.3% (active) |
| CCCCCn1nnnc1-c1nc2cc3ccccc3cc2[nH]c1=O | 24.4% (active) |
| O=C(CSCC(=O)Nc1cccc([N+](=O)[O-])c1)Nc1ccccc1 | 8.38% (inactive) |
| O=C(NCC(O)c1nc2ccccc2[nH]1)c1ccc(Br)cc1 (stereo not drawn) | 17.1% (active) |
| OCCNc1nc2ccccc2n1-c1ncnc2sc3c(c12)CCC3 | 12.1% (inactive) |
| Cc1cc(C)cc(NC(=O)N(C)Cc2ccccc2)c1 | 4.52% (inactive) |
| CN(C(=O)CSc1nnc(-c2c[nH]c3ccccc23)o1)C1CCS(=O)(=O)C1 (stereo not drawn) | 15.7% (inactive) |
| O=C(CC(=O)Nc1ccc(Cl)c(Cl)c1)N/N=C/c1ccc(O)cc1 | 30.8% (active) |
| CC(C)(C)c1ccc(/C=C2\SC(=O)N=C2N)cc1 | 22.6% (active) |
| Cc1c(CN2CCC(CO)(CCOc3ccccc3)CC2)[nH]c2ccc(Cl)cc12 | 20.1% (active) |
| CSc1nsc(NC(=O)Nc2ccccc2)n1 | 18.2% (active) |
